Out of some 220,000 compounds screened, about 530 (0.24%) were called active. The list comes from a sample in which actives are over-represented; it also holds similar structures and randomly drawn compounds. Potency and affinity values are given separately. Values without a mark were called inactive. No stated cut-off is given here; in the data, active means inhibition above about 13%; inconclusive means no clear call, values can overlap the other calls; inactive means below that.

Chain of Bifunctional protein GlmU (Mycobacterium tuberculosis (strain ATCC 25618 / H37Rv)) (P9WMN3 whole entry, looked up): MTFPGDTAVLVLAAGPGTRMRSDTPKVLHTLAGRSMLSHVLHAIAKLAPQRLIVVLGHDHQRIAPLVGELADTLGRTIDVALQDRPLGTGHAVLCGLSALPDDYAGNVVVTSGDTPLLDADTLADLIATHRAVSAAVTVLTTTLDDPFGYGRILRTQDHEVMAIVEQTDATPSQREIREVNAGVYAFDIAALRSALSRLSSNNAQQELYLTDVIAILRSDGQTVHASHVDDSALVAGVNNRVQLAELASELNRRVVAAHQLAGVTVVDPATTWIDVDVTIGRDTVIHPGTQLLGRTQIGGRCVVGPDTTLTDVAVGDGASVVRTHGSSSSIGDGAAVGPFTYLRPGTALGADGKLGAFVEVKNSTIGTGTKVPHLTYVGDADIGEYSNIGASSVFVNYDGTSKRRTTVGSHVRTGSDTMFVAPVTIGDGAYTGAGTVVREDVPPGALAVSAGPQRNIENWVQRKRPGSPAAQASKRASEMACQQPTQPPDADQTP

The experiment has as its target Bifunctional protein GlmU (Mycobacterium tuberculosis (strain ATCC 25618 / H37Rv)) (UniProt P9WMN3). The experiment is described as follows: inhibition of mycobacterial GlmU enzyme – biochemical, glucosamine-1-phosphate acetyltransferase (AID 1376).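 Further: 0% = complete reaction with vehicle and 100% = reaction without substrate.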 The settings on record: M. tuberculosis GlmU acetyltransferase enzyme assay; stronger effect = higher value;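 tested at 30 µM in the primary screen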.
A word on the inhibition: it is the drop in the measured response relative to a control, in per cent. Turning to `O=C(CN(Cc1ccccc1)S(=O)(=O)c1ccccc1)N/N=C/c1ccccc1C(=O)O`, the inhibition was 1.89%.
The result for `Cc1ccc2nc(C)cc(N/N=C/c3cccnc3)c2c1` reads -6%; that for `CC(C)(C)C1CCC2(CC1)CC(=O)c1ccccc1O2` (configuration not stated), 0.53%; that for `O=C1NC(=S)S/C1=C\c1coc2ccccc2c1=O`, 5.72%.
For the molecule `O=C(NCc1ccc2c(c1)OCO2)C1CC(c2cccc(Br)c2)=NO1` (configuration not stated), the inhibition is 5.45%.
Take `O=[N+]([O-])c1ccc(NCc2ccccc2)c2nonc12`: the inhibition is 0.67%.
The result for `O=C(O)c1ccc2c(c1Sc1ccccc1)C(=O)c1ccccc1C2=O` reads 7.96%; that for `Cc1c(C(=O)O)sc2nc(CSc3nnc(-c4ccc(F)cc4)n3C)[nH]c(=O)c12`, -3.36%; that for `NS(=O)(=O)c1ccc(NC(=O)CSc2nc3ccccc3[nH]2)cc1`, 13.4% (active).
Regarding `COc1cc(N=c2ssnc2Cl)cc(OC)c1OC`, the inhibition is 14.1% (active).
On to `CC(C)CCNc1nnnc2c1sc1nc(N3CCOCC3)c3c(c12)CC(C)(C)SC3`, for which the inhibition is 2.31%.
With `Cc1cccc(-n2nc3c(c2NC(=O)CCC2CCCCC2)CS(=O)C3)c1C` (configuration not stated), the inhibition was 19.3% (active).
As for `O=[N+]([O-])c1ccc(N2CCN(CCO)CC2)c2ncccc12`, the inhibition was -1.16%.
`CC(=O)Nc1ccc(S(=O)(=O)N2CCN(c3ccccn3)CC2)cc1`: the inhibition is 14% (active).
In the case of `Cc1[nH]oc(=O)c1N=Nc1ccccc1`, the inhibition was 8.43%.
The result for `O=C1CCCN1c1cc(Cl)cc(Cl)c1` reads 0.87%; that for `Cc1ccc(N2CCN(C(=O)Nc3cccc([N+](=O)[O-])c3)CC2C)cc1` (configuration not stated), 5.55%; that for `Cc1oc2c(C)c(O)ccc2c(=O)c1-c1cnn(-c2ccccc2)c1`, -1.79%.
Take `COc1ccccc1CCc1nnc(CCC(=O)NC(C)Cc2ccsc2)o1` (configuration not stated): the inhibition was 1.67%.
The result for `CC(C)CCn1c(=O)c2ccccc2n2c(CN3CCCC3)nnc12` reads -3.44%; that for `O=C(O)c1cccc(-n2cccc2/C=C2/NC(=O)N(Cc3ccccc3F)C2=O)c1`, 7.3%.
`Cc1ccc(C)c(S(=O)(=O)NCCOC(=O)Nc2sc(=S)n(C)c2C)c1`: the inhibition is 6.71%.
Consider `COc1cc(C(=O)N2CCCC(c3nc(-c4cccs4)no3)C2)cc(OC)c1OC` (configuration not stated), for which the inhibition is 2.49%.
The result for `O=C(CSc1nnc(-c2ccncc2)n1Cc1ccco1)Nc1nc(-c2ccccc2)cs1` reads -0.09%.
The result for `Cc1ccc(NC(=O)c2cccc(C(=O)OC(C)C)n2)c(Br)c1` reads -4.22%; that for `O=C(OCC(=O)N1CCN(C(=O)c2ccco2)CC1)c1cn(-c2ccccc2)nc1-c1ccccc1`, 9.88%.
Regarding `COc1cccc2c(=O)n(CC(=O)N3CCc4ccccc43)ccc12`, the inhibition was 1.33%.
The result for `Cc1ccc(C(=O)/C=C/Nc2ccc(S(=O)(=O)Nc3onc(C)c3C)cc2)cc1` reads 14.2% (active); that for `O=C(CSc1nnnn1-c1ccc(O)cc1)c1cc2ccccc2o1`, -1.55%; that for `Cc1ccc(C2C3=C(Nc4[nH]n(-c5ccccc5)c(=O)c42)c2ccccc2C3=O)cc1` (configuration not stated), 8.68%.
The result for `COc1ccc([N+](=O)[O-])c(S(=O)(=O)c2ccccc2)n1` reads 11.9%; that for `Cc1nc(NC(=O)COc2ccccc2)sc1C(=O)Nc1ccccc1`, 6.13%.
As for `COc1ccc(CC(=O)Nc2c3c(nn2-c2cccc(C)c2C)CS(=O)C3)cc1` (configuration not stated), the inhibition is 0.63%.
The result for `COc1ccc(C(=O)N/N=C(\C)c2ccc3c(c2)C2C=CCC2C(c2ccccc2)N3)cc1` (configuration not stated) reads 7.99%.
Turning to `COc1cc(/C=N/N=C2/C(=O)Nc3ccccc32)ccc1O`, the inhibition was 1.01%.
On to `CCOc1c(O)ccc(/C=C2\SC(=S)NC2=O)c1[N+](=O)[O-]`, for which the inhibition is 12.8% (active).
As for `COc1ccc(N2C(=O)C(Cl)=C(Nc3ccccc3OC)C2=O)cc1`, the inhibition was 3.86%.
`Cc1cc(C)c(S(=O)(=O)/N=C2\C=CC(=O)C(Cl)=C2)c(C)c1`: the inhibition is 14.5% (active).
The result for `O=C(c1ccccc1)c1ccccc1C(=O)N1CCN(C(=O)c2ccccc2)CC1` reads -3.19%; that for `Cc1nc(NC(=O)C2CC2)sc1C`, -0.38%; that for `COc1cccc(N2[C@@H](CC(=O)O)c3cc(C(F)(F)F)ccc3S2(=O)=O)c1`, 7.93%.
The result for `CCOC(=O)c1cnc(-n2nc(C)cc2C)nc1Oc1ccc(C#N)cc1` reads 13.1% (active); that for `CCN(CC)S(=O)(=O)c1ccc(N2CCOCC2)c(NC(=O)Cc2ccccc2)c1`, -0.9%.
The result for `Cc1ccc(-c2nnn(CC(=O)N(Cc3ccco3)C(C(=O)NC(C)(C)C)c3ccncc3)n2)o1` (configuration not stated) reads 6.52%; that for `CC(C)(C)N1C(=O)c2ccccc2NC(=O)N1Cc1ccccc1`, -6.09%.
`O=C(OCC(=O)c1ccc[nH]1)c1ccc(S(=O)(=O)N2CCCCCC2)cc1`: the inhibition was -6.95%.
The result for `O=C(/C=C/NNC(=O)c1cccc(Br)c1)c1cccc(Br)c1` reads 12.9% (active); that for `O=C(NC1CCN(C(=O)N2c3ccccc3Sc3ccccc32)CC1)c1ccccc1Cl`, 2.41%; that for `CCc1c(C)sc(NC(=O)c2ccco2)c1C(=O)N1CCCCC1`, 0.95%.
The result for `O=C1NC(=O)N(c2ccccc2)C(=O)/C1=C/c1ccoc1` reads -0.64%; that for `COC(=O)c1ccc(OCCOc2ccccc2)cc1`, 14.7% (active); that for `COC(=O)N1CCN(CCc2ccccc2)CC1`, 0.78%.
The result for `CCOc1ccccc1NC(=S)N(CCOC)C1CCN(C(C)=O)CC1` reads 1.9%; that for `COC(=O)c1ccccc1NC(=O)Nc1cccc(C)n1`, 1.31%.
Take `Nc1ncc(N=Nc2cc(C(=O)O)ccc2Cl)s1`: the inhibition was 13.8% (active).
The result for `COc1ccc(/C=N/n2c(-c3ccco3)nc3ccccc3c2=O)cc1` reads -1.21%.
The result for `CCn1cc(CNCc2cn[nH]c2-c2cc3ccccc3o2)cn1` reads 1.28%.

Source of the values: PubChem BioAssay AID1376 (SRMLSC, 2008).
